Measured values: PubChem BioAssay (Tox21)
Results filed as inconclusive are left out. Active and inactive are the calls of the source. Unless noted, calls follow the shape of the full dose curve.

What was measured:
[1] = target: Peroxisome proliferator-activated receptor delta (Homo sapiens) (UniProt Q03181); assay: qHTS assay to identify small molecule agonists of the peroxisome proliferator-activated receptor delta (PPARd) signaling pathway (AID 743212)
Procedure, shortened: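 Read-out: beta-lactamase FRET fluorescence after 2 h room-temperature incubation with LiveBLAzer B/G substrate. Cells were HEK293H carrying a UAS-bla reporter for PPARd, treated at 37 C with DMSO-dissolved compounds.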

[2] = qHTS assay to identify small molecule antagonists of the peroxisome proliferator-activated receptor delta (PPARd) signaling pathway - cell viability counter screen (AID 743213; active = well fitted curve in the direction sought with a large enough effect in the repeat runs; an effect the other way counts as inactive or inconclusive; also: nearly all actives have a fitted effect of over 50% in size)
Procedure, shortened: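 PPARd-bla HEK293H cells were treated with compounds plus agonist L165041 (300 nM final) for 17 h at 37 C. Viability was then read in the same wells by CellTiter-Glo luminescence after 30 min at room temperature.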

[3] = qHTS assay to identify small molecule antagonists of the farnesoid-X-receptor (FXR) signaling pathway - cell viability counter screen (AID 743221; active = well fitted cell-killing curve with a large enough effect in the repeat runs, not every such curve was filed as active; also: nearly all actives have a fitted effect of over 50% in size)
Procedure, shortened: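 Quantitative HTS of the Tox21 10K library run in parallel with the beta-lactamase reporter read. HEK 293T cells carrying a UAS-driven bla reporter got compound and 50 uM CDCA (final) for 16 h; ATP-based luminescence followed.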

[4] = qHTS assay to identify small molecule agonists of the vitamin D receptor (VDR) signaling pathway - cell viability counter screen (AID 743224; active = well fitted curve in the direction sought with a large enough effect in the repeat runs; an effect the other way counts as inactive or inconclusive; also: series mostly up to about 63 µM; nearly all actives have a fitted effect of over 50% in size)
Procedure, shortened: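 CellTiter-Glo viability readout on VDR-bla cells, measured after 16 h of compound treatment at 37C in the same wells.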

[5] = qHTS assay to identify small molecule antagonists of the vitamin D receptor (VDR) signaling pathway - cell viability counter screen (AID 743225; active = well fitted curve in the direction sought with a large enough effect in the repeat runs; an effect the other way counts as inactive or inconclusive; also: nearly all actives have a fitted effect of over 50% in size)
Procedure, shortened: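 Cells (VDR-UAS-bla HEK 293T) are plated, rested 4 h at 37C, dosed with compound and 3 nM final 1-alpha,25-dihydroxy vitamin D3, and incubated 16 h. Viability is taken from CellTiter-Glo luminescence in the reporter wells.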

[6] = qHTS assay to identify small molecule agonists of the NFkB signaling pathway - cell viability counter screen (AID 1159515); also: series mostly up to about 61 µM; nearly all actives have a fitted effect of over 55% in size
Procedure, shortened: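 Tox21 library compounds were tested for cytotoxicity against NFkB-bla ME-180 cells during a 5 hr exposure at 37 C. CellTiter-Glo luminescence served as the viability read-out.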

[7] = qHTS assay to identify small molecule agonists of the endoplasmic reticulum stress response signaling pathway (AID 1159516; active = well fitted activation curve with a large enough effect in the signal ratio in the repeat runs, not every such curve was filed as active; the % refers to the signal ratio)
Procedure, shortened: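 Fluorescence at 460 and 530 nm (405 nm excitation) reports beta-lactamase from an ER stress response element in HeLa cells treated 5 hr at 37 C.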

[8] = qHTS assay to identify small molecule agonists of the endoplasmic reticulum stress response signaling pathway - cell viability counter screen (AID 1159517)
Procedure, shortened: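 Steps: seed 1,500 ESRE-bla HeLa cells per well; incubate overnight at 37 C, 5% CO2; add compounds in DMSO for 5 hr; run FRET substrate 2 hr RT; add CellTiter-Glo, wait 30 min, read luminescence.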

[9] = qHTS assay to identify small molecule antagonists of the retinoid-related orphan receptor gamma (ROR-gamma) signaling pathway - cell viability counter screen (AID 1159520; active = well fitted curve in the direction sought with a large enough effect in the repeat runs; an effect the other way counts as inactive or inconclusive; also: nearly all actives have a fitted effect of over 50% in size)
Procedure, shortened: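 Tet-on ROR gamma CHO cells were given compounds for 2 hr, then doxycycline hyclate at 1 uM final, and incubated 16 hr at 37 C. Viability was measured as ATP content by CellTiter-Glo luminescence.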

[10] = target: Nuclear receptor ROR-gamma (Homo sapiens) (UniProt P51449); assay: qHTS assay to identify small molecule antagonists of the retinoid-related orphan receptor gamma (ROR-gamma) signaling pathway (AID 1159521; active = well fitted curve in the direction sought with a large enough effect in the repeat runs; an effect the other way counts as inactive or inconclusive)
Procedure, shortened: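 RORγ antagonism is scored from reduced reporter luminescence in Tet-on CHO cells. Induction used 1 uM final doxycycline hyclate for 16 h at 37 C, following a 2 h compound exposure.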

[11] = qHTS assay to identify small molecule agonists of the AP-1 signaling pathway - cell viability counter screen (AID 1159525); also: nearly all actives have a fitted effect of over 55% in size
Procedure, shortened: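 Same-well cytotoxicity counter screen of the Tox21 10K library in ME-180 cells. The readout is ATP-dependent luminescence after 5 h compound treatment. Data are normalised to DMSO and tetra n-octyl ammonium bromide controls.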

[12] = qHTS assay to identify small molecule agonists of the AP-1 signaling pathway (AID 1159526)
[13] = target: Retinoic acid receptor RXR-alpha (Homo sapiens) (UniProt P19793); assay: qHTS assay to identify small molecule agonists of the RXR signaling pathway (AID 1159527); also: nearly all actives have a fitted effect of over 35% in size; also: potency is read from the fitted curve at half-maximal effect
Procedure, shortened: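 qHTS of the Tox21 10K library in GeneBLAzer RXR-alpha HEK 293T cells carrying a beta-lactamase reporter […]; 16 hr treatment, 9-cis retinoic acid as agonist control, FRET read-out.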

[14] = qHTS assay to identify small molecule agonists of the farnesoid-X-receptor (FXR) signaling pathway - cell viability counter screen (AID 743218; active = well fitted curve in the direction sought with a large enough effect in the repeat runs; an effect the other way counts as inactive or inconclusive; also: nearly all actives have a fitted effect of over 45% in size)
Procedure, shortened: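 Quantitative HTS counter screen measuring ATP-based viability via CellTiter-Glo luminescence in HEK 293T cells carrying a UAS-driven beta-lactamase reporter, after 16 h compound exposure at 37 C.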

[15] = target: Vitamin D3 receptor (Homo sapiens) (UniProt P11473); assay: qHTS assay to identify small molecule antagonists of the vitamin D receptor (VDR) signaling pathway (AID 743223; active = well fitted inhibition curve with a large enough effect in the signal ratio in the repeat runs, not every such curve was filed as active; the % refers to the signal ratio)
Procedure, shortened: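 Fluorescence from LiveBLAzer B/G FRET substrate, read after 2 h at room temperature, reflects beta-lactamase reporter activity in VDR-bla cells treated 16 h at 37C with compounds and agonist 1alpha,25-dihydroxyvitamin D3 (3 nM final).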

[16] = qHTS assay to identify small molecule agonists of the RXR signaling pathway - cell viability counter screen (AID 1159529; active = well fitted curve in the direction sought with a large enough effect in the repeat runs; an effect the other way counts as inactive or inconclusive)
Procedure, shortened: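 Cell viability is measured by CellTiter-Glo luminescence, 30 min at room temperature, in wells already read for beta-lactamase. Engineered HEK 293T cells (RXR-alpha-UAS-bla) are dosed 16 hr at 37 C. Tetraoctyl ammonium bromide serves as positive control.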

[17] = target: Vitamin D3 receptor (Homo sapiens) (UniProt P11473); assay: qHTS assay to identify small molecule agonists of the vitamin D receptor (VDR) signaling pathway (AID 743222)
Procedure, shortened: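 Tox21 cell reporter format: VDR-bla line, 16 h compound exposure in 5% CO2 at 37C, then fluorescence intensity after 2 h with LiveBLAzer B/G FRET substrate.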

[18] = target: Bile acid receptor (Homo sapiens) (UniProt Q96RI1); assay: qHTS assay to identify small molecule antagonists of the farnesoid-X-receptor (FXR) signaling pathway (AID 743217; active = well fitted inhibition curve with a large enough effect in the signal ratio in the repeat runs, not every such curve was filed as active; the % refers to the signal ratio)
Procedure, shortened: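 Test compounds are pin-transferred onto FXR-bla HEK 293T cells, then chenodeoxycholic acid is added at 50 uM final. After 16 h at 37 °C, LiveBLAzer B/G substrate is applied for 2 h at room temperature and fluorescence read.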

[19] = target: Bile acid receptor (Homo sapiens) (UniProt Q96RI1); assay: qHTS assay to identify small molecule agonists of the farnesoid-X-receptor (FXR) signaling pathway (AID 743220; active = well fitted activation curve with a large enough effect in the signal ratio in the repeat runs, not every such curve was filed as active; the % refers to the signal ratio)
Procedure, shortened: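 FXR-UAS-bla HEK 293T cells carrying a UAS-driven beta-lactamase reporter were plated for 5 h at 37C/5% CO2, then exposed to DMSO-dissolved Tox21 10K compounds for 16 h at 37C. A LiveBLAzer B/G FRET substrate was loaded for 2 h at room temperature before fluorescence reading.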

[20] = target: Peroxisome proliferator-activated receptor delta (Homo sapiens) (UniProt Q03181); assay: qHTS assay to identify small molecule antagonists of the peroxisome proliferator-activated receptor delta (PPARd) signaling pathway (AID 743215; active = well fitted inhibition curve with a large enough effect in the signal ratio in the repeat runs, not every such curve was filed as active; the % refers to the signal ratio;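 also: cells stimulated with agonist L165041 at 300 nM final during compound exposure; series mostly up to about 62 µM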)
Procedure, shortened: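 Here, a reporter line (HEK293H, beta-lactamase under a UAS) measures PPARd signaling. Compounds are tested against agonist L165041 at 300 nM final concentration over 17 h at 37 C, with fluorescence read after substrate.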

Measured: Potency

Bile acid receptor (Homo sapiens), sequence (Q96RI1 whole entry, looked up): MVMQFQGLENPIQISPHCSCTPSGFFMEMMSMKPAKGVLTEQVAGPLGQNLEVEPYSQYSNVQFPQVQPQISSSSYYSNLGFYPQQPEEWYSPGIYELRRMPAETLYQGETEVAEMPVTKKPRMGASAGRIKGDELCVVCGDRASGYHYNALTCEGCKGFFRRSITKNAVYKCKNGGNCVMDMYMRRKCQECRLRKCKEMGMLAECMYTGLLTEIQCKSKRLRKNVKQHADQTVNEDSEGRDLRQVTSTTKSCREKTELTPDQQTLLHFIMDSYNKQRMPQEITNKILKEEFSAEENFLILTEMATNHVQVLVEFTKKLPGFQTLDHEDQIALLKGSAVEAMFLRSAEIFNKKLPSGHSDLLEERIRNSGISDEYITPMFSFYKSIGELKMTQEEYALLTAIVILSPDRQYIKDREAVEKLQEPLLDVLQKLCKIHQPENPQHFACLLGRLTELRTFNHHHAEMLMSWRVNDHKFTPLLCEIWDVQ
Peroxisome proliferator-activated receptor delta (Homo sapiens), sequence (Q03181 whole entry, looked up): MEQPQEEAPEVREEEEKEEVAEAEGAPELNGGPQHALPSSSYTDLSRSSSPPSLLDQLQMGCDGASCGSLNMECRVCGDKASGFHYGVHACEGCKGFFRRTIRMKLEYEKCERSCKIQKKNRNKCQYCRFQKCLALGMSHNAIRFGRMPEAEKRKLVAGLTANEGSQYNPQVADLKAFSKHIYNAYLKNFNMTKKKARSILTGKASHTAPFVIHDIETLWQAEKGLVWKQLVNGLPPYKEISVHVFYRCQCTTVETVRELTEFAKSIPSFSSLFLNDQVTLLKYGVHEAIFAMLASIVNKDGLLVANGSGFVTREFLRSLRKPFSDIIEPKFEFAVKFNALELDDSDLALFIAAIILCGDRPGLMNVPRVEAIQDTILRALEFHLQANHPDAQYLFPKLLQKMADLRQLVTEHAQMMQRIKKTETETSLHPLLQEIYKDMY
Retinoic acid receptor RXR-alpha (Homo sapiens), sequence (P19793 whole entry, looked up): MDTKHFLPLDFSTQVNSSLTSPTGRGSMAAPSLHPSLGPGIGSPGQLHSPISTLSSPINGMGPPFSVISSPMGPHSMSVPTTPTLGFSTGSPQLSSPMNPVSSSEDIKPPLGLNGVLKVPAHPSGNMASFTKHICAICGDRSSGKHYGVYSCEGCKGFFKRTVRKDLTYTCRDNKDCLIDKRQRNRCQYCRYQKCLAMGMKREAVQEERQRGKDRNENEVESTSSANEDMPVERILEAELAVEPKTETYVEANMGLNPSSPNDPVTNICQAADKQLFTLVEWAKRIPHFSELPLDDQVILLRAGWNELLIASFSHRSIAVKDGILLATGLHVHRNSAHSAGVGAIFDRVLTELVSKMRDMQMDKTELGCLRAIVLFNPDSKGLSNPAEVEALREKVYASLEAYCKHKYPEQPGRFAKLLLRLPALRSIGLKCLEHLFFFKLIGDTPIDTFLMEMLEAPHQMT
Vitamin D3 receptor (Homo sapiens), sequence (P11473 whole entry, looked up): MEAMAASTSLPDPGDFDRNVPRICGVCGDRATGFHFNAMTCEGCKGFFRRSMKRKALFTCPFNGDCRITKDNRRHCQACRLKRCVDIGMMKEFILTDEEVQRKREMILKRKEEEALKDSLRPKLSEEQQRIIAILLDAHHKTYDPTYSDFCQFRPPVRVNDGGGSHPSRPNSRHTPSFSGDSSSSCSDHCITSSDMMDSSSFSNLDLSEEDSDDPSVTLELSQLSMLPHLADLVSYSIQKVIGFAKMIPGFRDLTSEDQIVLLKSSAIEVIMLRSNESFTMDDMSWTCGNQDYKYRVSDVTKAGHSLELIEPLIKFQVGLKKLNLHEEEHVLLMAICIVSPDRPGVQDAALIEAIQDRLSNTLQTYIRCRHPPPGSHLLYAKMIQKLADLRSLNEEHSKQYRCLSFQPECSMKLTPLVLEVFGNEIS

C[N+](C)(C)CC(=O)[O-]
not listed: [14] | [15] | [16] | [17] | [18] | [19] | [20]
inactive: all other assays above

CC1(C)Cc2cccc(O)c2O1
not listed: [1] | [17] | [18] | [19] | [20]
inactive: all other assays above

ClCC(Cl)CCl
not listed: [18] | [19] | [20]
inactive: all other assays above

CCCCSP(=O)(SCCCC)SCCCC
not listed: [2] | [16] | [20]
inactive: all other assays above

CCOP(=O)(OCC)OCC
active: [13] 5.49 µM
not listed: [17] | [18] | [19] | [20]
inactive: all other assays above

CC(O)CN(CC(C)O)CC(C)O (centres undefined)
not listed: [14] | [15] | [16] | [17] | [20]
inactive: all other assays above

Clc1ccc(C(Cl)(Cl)Cl)cc1
not listed: [1] | [15] | [17] | [20]
inactive: all other assays above

CC1CC(=O)O1 (centres undefined)
not listed: [14]
inactive: all other assays above

CN(C)P(=O)(N(C)C)N(C)C
not listed: [14] | [20]
inactive: all other assays above

CC1=C(C(=O)Nc2ccccc2)SCCO1
not listed: [2] | [20]
inactive: all other assays above

NC(=O)CN1CCCC1=O
not listed: [1] | [2] | [14] | [18] | [19] | [20]
inactive: all other assays above

CCNCC
not listed: [15] | [16] | [17] | [18] | [19]
inactive: all other assays above

C[N+](C)(C)CC(=O)O
not listed: [14] | [15] | [16] | [17] | [18] | [19] | [20]
inactive: all other assays above

ClC(Cl)=C(Cl)C(Cl)=C(Cl)Cl
not listed: [2] | [15] | [17] | [18] | [19]
inactive: all other assays above

COP(=S)(OC)Oc1ccc(Sc2ccc(OP(=S)(OC)OC)cc2)cc1
not listed: [2] | [14] | [18] | [19] | [20]
inactive: all other assays above

Nc1ncn[nH]1
not listed: [13] | [15] | [17]
inactive: all other assays above

Brc1ccc(Br)cc1
not listed: [2] | [14] | [17] | [20]
inactive: all other assays above

ClCc1ccccn1
not listed: [16] | [17] | [18] | [19] | [20]
inactive: all other assays above
